Source: PubChem BioAssay (Tox21)
A number with no mark means an inactive call. Activity calls are given as the source filed them. The call rests on the fitted dose curve; in most records, active means well fitted curve in the direction sought with a large enough effect in the repeat runs; inconclusive means weak or mixed curves; inactive means flat fitted curve, though single readings scatter.
On the % scale 0 is the no-effect control and ±100 the full control effect.

Assay: qHTS assay to test for compound auto fluorescence at 460 nm (blue) in HepG2 cell free culture (AID 720685)
Settings: Cell-free culture medium, blue autofluorescence 405/460 nm; series mostly up to 91.3 µM
Summary of the method: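 Compound (23 nL) or DMSO pinned into cell-free MEM with 10% FBS; blue fluorescence read at 405/460 nm excitation/emission, expressed as auto-fluorescence equivalency to triamterene.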
With CCC1(CCC(C)C)C(=O)NC(=O)NC1=O the outcome was “inactive”. In the case of C=CCN1C[C@H](C)N([C@H](c2ccc(C(=O)N(CC)CC)cc2)c2cccc(OC)c2)C[C@H]1C, the outcome is reported as “inactive”. For O=C(NC(=O)c1cc(F)c(F)cc1Cl)Nc1cc(F)ccc1N1CCC(C(=O)O)CC1, the outcome was “inactive”. For [Cl-].[Cl-].[Hg+2], the outcome was “inactive”. With CC(=O)OC(c1ccccc1)C(Cl)(Cl)Cl (configuration not stated) the outcome was “inactive”. For Cc1ncc(C[n+]2csc(CCO)c2C)c(N)n1, the outcome was “inactive”. With CN1CC[C@]23c4c5ccc(O)c4O[C@H]2[C@@H](O)C=C[C@H]3[C@H]1C5 the outcome was “inactive”. In the case of Nc1c(Br)cc(Br)c2c1C(=O)c1ccccc1C2=O, the fluorescence, % of fluorescent control is reported as -0.366% [at 18.6 µM]. With CCC(C)(C)O the outcome was “inactive”. With CC(C)(C)N(NC(=O)c1ccc(Cl)cc1)C(=O)c1ccccc1 the outcome was “inactive”. For O=[N+]([O-])c1cc(Cl)c(Cl)cc1Cl, the outcome was “inactive”. With CN(C)c1ccc(N=O)cc1 the outcome was “inactive”. With CC1(C)[C@H](C(=O)O[C@H](C#N)c2cccc(Oc3ccccc3)c2)[C@@H]1C=C(Br)Br the outcome was “inactive”. For CC(=O)NNc1ccccc1, the outcome was “inactive”. For CCCN(CCOc1c(Cl)cc(Cl)cc1Cl)C(=O)n1ccnc1, the outcome was “inactive”. With Nc1ccccc1C(=O)OCCc1ccccc1 the outcome was “inactive”. In the case of O=C(O)COc1cc(Cl)c(Cl)cc1Cl, the outcome is reported as “inactive”. In the case of NP(N)(=O)NC(=O)c1ccc(F)cc1, the outcome is reported as “inactive”. For CN1C(=O)CN=C(c2ccccc2)c2cc([N+](=O)[O-])ccc21, the outcome was “inactive”. With O=S(=O)(c1ccccc1)c1ccccc1 the outcome was “inactive”. For CCNC(=O)NC(=O)/C(C#N)=N/OC, the outcome was “inactive”. For O=C(O)CCCOc1ccc(Cl)cc1Cl, the outcome was “inactive”. With C[Si](Cn1cncn1)(c1ccc(F)cc1)c1ccc(F)cc1 the outcome was “inactive”. In the case of FC(Cl)(Cl)C(F)(Cl)Cl, the outcome is reported as “inactive”. With O=C(O)C(F)(F)C(F)(F)C(F)(F)C(F)(F)C(F)(F)C(F)(F)C(F)(F)C(F)(F)F the outcome was “inactive”. With CCC1(C2=NCCN2)Cc2ccccc2O1 (configuration not stated) the outcome was “inactive”. For O=C(O)C(O)C(O)C(=O)O (configuration not stated), the outcome was “inactive”. With Nc1ccc2c(c1)Cc1ccccc1-2 the outcome was “inactive”. For CC(Oc1cc(Cl)c(Cl)cc1Cl)C(=O)O (configuration not stated), the outcome was “inactive”. For CN1C[C@H](C(=O)N[C@]2(C)O[C@@]3(O)[C@@H]4CCCN4C(=O)[C@H](Cc4ccccc4)N3C2=O)C=C2c3cccc4[nH]cc(c34)C[C@H]21, the outcome was “inactive”. For C=C(C)C(=O)OCCCCOC(=O)C(=C)C, the outcome was “inactive”. In the case of Cc1ccc(N)c(C)c1, the outcome is reported as “inactive”. With COP(=O)(OC)OC(Br)C(Cl)(Cl)Br (configuration not stated) the outcome was “inactive”. With CC[N+]1(CCOC(=O)C(O)(c2ccccc2)c2ccccc2)CCCCC1 the outcome was “inactive”. In the case of O=CC=O, the outcome is reported as “inactive”. For C[CH2][Hg][S]c1ccccc1C(=O)O, the outcome was “inactive”. With O=P(OCC(Br)CBr)(OCC(Br)CBr)OCC(Br)CBr (configuration not stated) the outcome was “inactive”.
